EBV gp42 block – inhibitors of Epstein-Barr virus glycoprotein 42. Q1HVG2. Fluorescence polarization binding assay, mP read-out. inhibition, % (tested at 21.74 µM). hit rate 0.42% among 220,000; in the data active = inhibition above about 50%
Target sequence (Q1HVG2 whole entry, looked up): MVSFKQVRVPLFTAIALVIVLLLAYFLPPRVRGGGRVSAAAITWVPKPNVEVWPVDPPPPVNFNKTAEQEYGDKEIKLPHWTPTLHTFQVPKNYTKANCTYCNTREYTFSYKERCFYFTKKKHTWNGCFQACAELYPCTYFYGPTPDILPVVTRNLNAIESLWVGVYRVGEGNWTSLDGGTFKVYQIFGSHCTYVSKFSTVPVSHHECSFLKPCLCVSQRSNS
MCL1-BIM inh – inhibitors of human MCL1 binding to BIM-BH3 peptide; GST-MCL1 / FITC-Bim-BH3 fluorescence polarization; inhibition, % at 10.9 µM; AID 2057; hit rate 0.68% among 320,000; Q07820;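 active = inhibition above the mean inhibition of all tested compounds plus 3 SD, set per campaign, cut at about 40% in these data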;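 note: higher means more loss of mP so more displacement of Bim peptide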
Target sequence (Q07820 whole entry, looked up): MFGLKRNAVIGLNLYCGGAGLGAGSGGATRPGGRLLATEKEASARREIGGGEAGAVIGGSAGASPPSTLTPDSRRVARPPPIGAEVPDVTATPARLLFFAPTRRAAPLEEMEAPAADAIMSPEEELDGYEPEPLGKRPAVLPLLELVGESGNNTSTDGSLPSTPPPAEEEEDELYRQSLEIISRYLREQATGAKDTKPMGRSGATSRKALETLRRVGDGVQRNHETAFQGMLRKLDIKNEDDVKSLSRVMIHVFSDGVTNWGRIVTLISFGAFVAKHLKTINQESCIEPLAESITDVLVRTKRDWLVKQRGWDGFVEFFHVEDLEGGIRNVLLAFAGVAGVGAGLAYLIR
BCLXL inh – inhibitors of human Bcl-xL; Q07817; GST-Bcl-xL / FITC-Bim BH3 peptide fluorescence polarization; inhibition, % at 10.9 µM; hit rate 0.7% among 320,000;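 active = inhibition above the mean of all tested compounds plus 3 SD, cutoff set per campaign, cut at about 30% in these data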;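 note: inhibitors lower millipolarization by displacing the labeled peptide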
GLD-1 TGE inh – GLD-1-TGE RNA interaction inhibition (C. elegans). inhibition, % at 5.96 µM. purified GLD-1 + fluorescein TGE RNA, fluorescence polarization. AID 2280. hit rate 0.44% among 320,000. Q17339;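 active = percent inhibition above a per-plate cutoff, the plate mean of test compounds plus 3 SD, cut at about 30% in these data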
MEX-5 binding – C. elegans MEX-5 TCR-2 RNA binding activity; Q9XUB2; hit rate 0.38% among 300,000; MEX-5/FITC-TCR2 RNA binding, fluorescence polarization; stronger effect = lower value; activity score (negative = inhibition of binding), % at 10 µM;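 active = inhibition past about -25% in most replicates, and total fluorescence under double the plate's negative control median, limit read from the data; inconclusive = replicates evenly split on the limit, or fluorescence at least double controls; inactive = too little inhibition in most replicates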
Each line names hits and unclear results; the compound was inactive in the other large screens. Most compounds without a hit are left out; they make up all but 1.3% or so of the library.

O=C(N/N=C/C1C(=O)NC(=S)N(c2ccccc2)C1=O)c1cc(Br)c(O)c(Br)c1 (stereo not given)	MEX-5 binding -79
CCOC(=O)c1c(/N=C/C2C(=O)NC(=S)NC2=O)sc(C)c1C	MEX-5 binding inconclusive
COC(=O)C1=C(c2ccc(C(C)=O)cc2)C[C@@H]2CC[C@H]1N2C(=O)NC(C)C	none (no result: EBV gp42 block, MEX-5 binding)
COc1ccc(CNCCc2c(C)[nH]c3ccc(OC(F)(F)F)cc23)c(OC)c1	none (no result: EBV gp42 block)
COC(=O)C(O)(c1ccc(NC(=O)c2cccs2)cc1)C(F)(F)F (stereo not given)	none (no result: MEX-5 binding)
O=C1NC(=O)C(=Cc2cc3c(cc2[N+](=O)[O-])OCO3)C(=O)N1	BCLXL inh 32
CN1C(=O)NC(=O)/C(=C/c2ccc([N+](=O)[O-])s2)C1=O	none
c1ccc2c(c1)[nH]c1cnccc12	none
COC(=O)Cn1cc(C=C2C(=O)N(C)C(=O)N(C)C2=O)c2ccccc21	MEX-5 binding -80 (no result: EBV gp42 block)
Cn1c(O)c(/C=C/C=Nc2ccccc2)c(=O)n(C)c1=S	BCLXL inh 55
COCc1cc(OC(=O)N(C)C)nc(-c2ccccc2)n1	none
c1ccc(-c2[nH]c(-c3ccccc3)[n+](CC3CO3)c2-c2ccccc2)cc1 (stereo not given)	EBV gp42 block 57
O=P(O)(Oc1ccccc1)OC(c1ccccc1)C(F)(F)C(F)(F)F (stereo not given)	none
CCCN1CCc2cc(O)cc3c2[C@H]1Cc1ccc(O)c(O)c1-3	BCLXL inh 32, MEX-5 binding -82 (no result: EBV gp42 block)
CCc1cc2c(N3CCN(C)CC3)ncnc2s1	none
C=CCn1c(O)c(C(CC)=Nc2ccc3c(c2)CCC3)c(=O)[nH]c1=O	none
C/C=C(\C)C(=O)OC1C(C)=C2C(C1OC(=O)CCCCC)C(C)(OC(C)=O)CC(OC(=O)CCC)C1(O)C2OC(=O)C1(C)O (stereo not given)	none
CCOc1cccc(=NC2CCCCC2)c2c(C)n(C)c(C)c12	none
CCN(CC)C(=O)c1ccc2c(c1)C1C=CCC1C(C(=O)O)N2 (stereo not given)	MEX-5 binding -56 (no result: EBV gp42 block, MCL1-BIM inh, BCLXL inh, GLD-1 TGE inh)
Cc1c2ccncc2c(C)c2c1[nH]c1ccccc12	EBV gp42 block 113, MCL1-BIM inh 88, BCLXL inh 66
CSc1nc(N)c(N=Nc2ccc([As](=O)(O)O)cc2)c(=O)[nH]1	MEX-5 binding -34
CN1C(=O)NC(=O)/C(=C\c2ccc([N+](=O)[O-])o2)C1=O	BCLXL inh 39, MEX-5 binding -61
Cn1c(O)c(N=Nc2cccc(S(=O)(=O)N3CCOCC3)c2)c(=O)n(C)c1=O	none
CC[C@H](C)[C@@H]1O[C@@]2(C=CC1C)CC1C[C@@H](CC=C(C)C(O[C@H]3CC(OC)C(O[C@H]4CC(OC)C(O)C(C)O4)C(C)O3)C(C)C=CC=C3CO[C@@H]4C(O)C(C)=C[C@@H](C(=O)O1)[C@]34O)O2 (stereo not given in full)	none (no result: EBV gp42 block, MEX-5 binding)
CN1CCc2nc3sc(C#N)c(N)c3c(-c3cccs3)c2C1	none
Cn1c(NN=O)nc2ccccc21	none
CN1CCN(c2ncnc3c2cnn3C)CC1	BCLXL inh 39 (no result: MEX-5 binding)
O=C(N/N=C/c1c(O)n(Cc2ccco2)c(=O)[nH]c1=O)c1ccccc1O	MEX-5 binding -27
O=[N+]([O-])c1cc([As](=O)(O)c2ccc(O)c([N+](=O)[O-])c2)ccc1O	none
N#CC(C#N)=Cc1ccc(-c2ccccc2)o1	MEX-5 binding -43
CC[C@H]1C2C[C@H]3[C@@H]4N(C)c5ccccc5C45C[C@H](C2[C@H]5O)N3[C@@H]1O (stereo not given in full)	none (no result: EBV gp42 block, MEX-5 binding)
Cc1cc(C)cc(-n2c(O)c(C=Nc3ccc(N4CCOCC4)cc3)c(=O)[nH]c2=S)c1	EBV gp42 block 58, MEX-5 binding -52
CN(C)c1ccc(C=C2C(=O)NC(=O)NC2=O)cc1[N+](=O)[O-]	none
O=c1[nH]c(=O)n(-c2cccc(Cl)c2)c(O)c1/C=N/c1ccccn1	MEX-5 binding -29
Cc1cccc(N2C(=O)NC(=O)/C(=C/c3cc4c(cc3[N+](=O)[O-])OCO4)C2=O)c1	EBV gp42 block 83, MCL1-BIM inh 119, BCLXL inh 118, GLD-1 TGE inh 77, MEX-5 binding -69
Cc1cccc(CCNCc2cc3cccc(C)c3[nH]c2=O)c1	none (no result: EBV gp42 block, MCL1-BIM inh, BCLXL inh, GLD-1 TGE inh)
N#CC(C#N)=Cc1ccc(O)c(O)c1	none (no result: EBV gp42 block, MEX-5 binding)
C[C@]12CCC3C(CC[C@H]4C[C@H](O)CC[C@]34C)C1C[C@@H](CCCCl)[C@@H]2O (stereo not given in full)	none (no result: EBV gp42 block, MCL1-BIM inh, BCLXL inh, MEX-5 binding)
COC(=O)C1=C(c2ccc(F)cc2OCc2ccccc2)C[C@@H]2CC[C@H]1N2C(=O)N1CCC(O)CC1	none (no result: EBV gp42 block, MEX-5 binding)
COc1ccc(/C=C/C(=O)c2c(O)n(CCC3=CCCCC3)c(=O)[nH]c2=O)cc1OC	MEX-5 binding -47
CCOP(=O)(OCC)C(O)c1ccc(OC)c(OC)c1 (stereo not given)	MCL1-BIM inh 49, BCLXL inh 34
O=[N+]([O-])c1cc(-c2ccc([As](=O)(O)O)cc2)ccc1[As](=O)(O)O	MEX-5 binding -46 (no result: MCL1-BIM inh, BCLXL inh, GLD-1 TGE inh)
CN1C(=O)C(Cc2c[nH]c3ccccc23)C(=O)N(C)C1=O	EBV gp42 block 104 (no result: MCL1-BIM inh, BCLXL inh, GLD-1 TGE inh, MEX-5 binding)
CCOC(=O)c1c(-n2c(C)cc(C=C3C(=O)NC(=O)NC3=O)c2C)sc2c1CCCC2	MEX-5 binding -45
O=[N+]([O-])c1ccc(NCc2ccc(Cl)cc2)c2ccncc12	none (no result: EBV gp42 block)
Cc1cccc(N2C(=O)NC(=O)/C(=C\c3cc(C)n(-c4sc5c(c4C#N)CCCC5)c3C)C2=O)c1C	none
NS(=O)(=O)c1ccc(-c2ccc(C=C3C(=O)NC(=S)NC3=O)o2)cc1	MEX-5 binding -49 (no result: EBV gp42 block)
COc1ccc2c3c1OC1[C@H](O)CCC4[C@@H](C2)N(C)CC[C@]314 (stereo not given in full)	none (no result: EBV gp42 block, MCL1-BIM inh, BCLXL inh, MEX-5 binding)
CCCn1cc2c3c(cccc31)C1CC(C)CN(C)C1C2 (stereo not given)	MEX-5 binding -27 (no result: MCL1-BIM inh, BCLXL inh, GLD-1 TGE inh)
C=C1C(O)[C@@H]2O[C@]3(CC[C@H](/C=C/C(C)[C@@H]4CC(C)=CC5(O[C@H](C[C@@](C)(O)C(=O)O)CCC5O)O4)O3)CC[C@H]2O[C@@H]1C(O)CC(C)[C@H]1OC2(CCCCO2)CCC1C (stereo not given in full)	none (no result: EBV gp42 block, MCL1-BIM inh, BCLXL inh, MEX-5 binding)
CCOC(=O)c1c(/N=C/C2C(=O)NC(=S)NC2=O)sc2c1CCC2	MEX-5 binding -31
O=C1NC(=O)N(c2ccccc2)C(=O)/C1=C\c1ccc([N+](=O)[O-])o1	MCL1-BIM inh 42, BCLXL inh 36
CN1C(=O)NC(=O)/C(=C/c2ccc([N+](=O)[O-])o2)C1=O	BCLXL inh 30, MEX-5 binding -43
CN(C)C(=O)Oc1ccc2nnc3ccnn3c2c1	BCLXL inh 31 (no result: EBV gp42 block)
CN(C)S(=O)(=O)c1cccc(C(=O)N2CCC(C(=O)O)(c3ccccc3)CC2)c1	none (no result: EBV gp42 block)
C[C@]12CCC3C(CC[C@H]4C[C@H](O)CC[C@]34C)C1CCC2=O (stereo not given in full)	none (no result: EBV gp42 block, MCL1-BIM inh, BCLXL inh, MEX-5 binding)
CN(C)c1ccc(N=Cc2c(O)n(CCC3=CCCCC3)c(=O)[nH]c2=O)cc1	MEX-5 binding -63

Screening data as filed in PubChem.
